Compounds with a hit are over-represented: about 4.1% of the library has one in this group of screens.
hcDAF-12 act: activators of H. contortus DAF-12 nuclear receptor. HEK293 hcDAF-12 lit1-tk-luc reporter, luminescence; 0% DMSO, 100% Δ7-dafachronic acid. activation, % at 6.8 µM. hit rate 1.4% among 370,000;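 active = activation above the mean of all tested compounds plus 3 SD, cut at about 5.5% in these data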;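 also: 100% = response to 3 µM Δ7-dafachronic acid high control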
ssDAF-12 act: S. stercoralis DAF-12 activation, primary screen | hit rate 1% among 370,000 | activation, % at 6.8 µM | HEK293 ssDAF-12/GRIP1 lit1-tk-luc reporter, luminescence; % of 3 µM dafachronic acid response;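 active = activation above the mean over all tested compounds plus 3 SD, cut at about 0.9% in these data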;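 also: 0% = DMSO-only wells and 100% = 3 µM delta7-dafachronic acid wells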
DAX1 inh-1: inhibitors of DAX1 repression of SF-1 activated StAR promoter; HEK293T StAR-luciferase reporter, SF-1/DAX-1 repression relief; inhibition, % at 6.8 µM; hit rate 1.1% among 370,000;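 active = inhibition above the mean over all tested compounds plus 3 SD, cut at about 3.6% in these data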;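 also: 0% = DAX-1 cells with DMSO and 100% = cells lacking DAX-1 with DMSO; higher inhibition means more luminescence from relief of DAX-1 repression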
DAX1 inh-2: inhibits human nuclear receptor DAX1; HEK293 Gal4-DAX1 luciferase reporter, luminescence; inhibition, % at 6.75 µM; hit rate 0.99% among 340,000;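 active = inhibition above the mean over all tested compounds plus 3 SD, cut at about 4.2% in these data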;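 also: 0% = DAX1-transfected cells with DMSO and 100% = empty-vector control cells with DMSO; inhibition shows as a rise in luminescence from relieved DAX1 repression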
hgDAF12 agonist: activates the H. glycines DAF-12 receptor ligand-binding domain | HEK293 GAL4-hgDAF12 UAS-luciferase reporter, agonist luminescence; normalized to butyrate control | activation, % at 6.8 µM | hit rate 1.8% among 370,000 | AID 687014;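 active = activation above a cutoff set at the mean of all screened compounds plus 3 SD, cut at about 10% in these data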;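 also: 0% = DMSO wells and 100% = sodium butyrate wells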
DAX1 conf: NR0B1 (human) inhibition, confirmation; shares compounds with DAX1 inh-1; HEK293T StAR-promoter luciferase reporter, SF-1/DAX-1 repression; inhibition, % at 6.8 µM; hit rate 87% among 2,400; AID 652134;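 active = inhibition above the average of every tested compound plus 3 SD, cut at about 3.8% in these data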;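 also: 0% = DAX-1 cells with DMSO and 100% = no DAX-1 control cells with DMSO; active compounds raise luminescence by relieving repression of the StAR reporter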
SF1 mutant ctr: counter-screen for DAX1 inhibitors: nonselective inhibitors with SF-1 AF2 mutant; shares compounds with DAX1 inh-1; inhibition, % at 6.8 µM; hit rate 78% among 2,400; HEK293 StAR-luciferase, luminescence;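 active = inhibition above the mean of all tested compounds plus 3 SD, cut at about 3% in these data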;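 also: 0% = DAX-1 transfected cells with DMSO and 100% = cells without DAX-1 with DMSO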
LXR ag: counter-screen for hcDAF-12 agonists: agonists of human LXR-beta; HEK293 Gal4-LXR tk-luc reporter, luminescence, 24 h; normalized: DMSO 0%, positive control 100%; 3,400 tested, under 10 active; activation, % at 6.8 µM; AID 743027; shares compounds with hcDAF-12 act;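 active = mean percent activation of the reporter above a cutoff set as the average over tested compounds plus their standard deviation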
Target sequence (P55055 whole entry, looked up, the tested form may be a part): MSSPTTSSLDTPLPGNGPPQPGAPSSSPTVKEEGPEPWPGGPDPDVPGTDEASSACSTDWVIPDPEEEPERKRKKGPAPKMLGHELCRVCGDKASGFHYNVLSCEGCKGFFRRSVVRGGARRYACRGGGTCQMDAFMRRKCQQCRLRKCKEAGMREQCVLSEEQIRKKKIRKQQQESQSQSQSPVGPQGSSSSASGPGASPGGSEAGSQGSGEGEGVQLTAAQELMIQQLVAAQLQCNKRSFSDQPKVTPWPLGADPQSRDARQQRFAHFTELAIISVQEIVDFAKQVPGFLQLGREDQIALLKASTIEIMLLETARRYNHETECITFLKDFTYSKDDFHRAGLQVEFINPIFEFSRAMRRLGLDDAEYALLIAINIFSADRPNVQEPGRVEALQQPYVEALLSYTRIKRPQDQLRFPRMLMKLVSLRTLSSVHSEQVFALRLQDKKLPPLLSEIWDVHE
hcDAF12 conf: hcDAF-12 agonism, confirmation assay; AID 743032; HEK293 hcDAF-12 lit1-tk-luc reporter, luminescence; % of Δ7-dafachronic acid response; hit rate 61% among 3,400; shares compounds with hcDAF-12 act; activation, % at 6.8 µM;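 active = mean activation across triplicate tests above the threshold derived from the earlier primary screen, cut at about 5.5% in these data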;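 also: 0% = DMSO only wells and 100% = 3 µM Δ7-dafachronic acid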
hgDAF12 ag: confirmation of H. glycines DAF-12 agonists; shares compounds with hgDAF12 agonist; HEK293 GAL4-hgDAF12 luciferase reporter, agonist mode; percent of butyrate response; activation, % at 6.8 µM; hit rate 80% among 3,300; AID 743050;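 active = mean activation over triplicate wells above the hit cutoff derived from the earlier primary screen, cut at about 11% in these data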;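 also: 0% = DMSO low control and 100% = 2 mM sodium butyrate high control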
LXRb DAF12 ctr: activates human LXR-beta, counter-screen for DAF-12 agonists; shares compounds with hgDAF12 agonist; HEK293 Gal4-LXR luciferase reporter, 24 h; activation, % at 6.8 µM; 3,300 tested, under 10 active; AID 743051;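 active = mean activation of the triplicate above a set limit carried over from the primary screen, none filed active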
* hit, by the source's call; . = no result shown.

SMILES | hcDAF-12 act | ssDAF-12 act | DAX1 inh-1 | DAX1 inh-2 | hgDAF12 agonist | DAX1 conf | SF1 mutant ctr | others
CC/C(=N\NC(=O)c1ccccc1)c1c(O)n(C2CCCCC2)c(=O)[nH]c1=O | 3 | -1 | 4.8* | 1 | 15* | 2 | 1 | hgDAF12 ag=2;LXRb DAF12 ctr=0
O=C(CN1C(=O)CN=C(c2ccccc2)c2cc(Cl)ccc21)NC1CCCCC1 | -4 | -2 | 0 | . | -3 | . | .
Nc1ccccc1C(=O)OCCc1ccccc1 | 11* | 0 | 5.6* | 1 | 24* | 13* | 4.1* | LXR ag=2;hcDAF12 conf=9.7*;hgDAF12 ag=15*;LXRb DAF12 ctr=1
COP(=O)(C(=O)Nc1ccccc1)C(CC(C)C)NC(=O)OCc1ccccc1 (stereo unspecified) | 3 | 0 | -1 | . | 2 | . | .
COc1ccc(-c2cc(=Nc3ccccc3)c3cc(C)ccc3o2)cc1 | 7.3* | 0 | 5.1* | -1 | 22* | 6.1* | 4.3* | LXR ag=0;hcDAF12 conf=1;hgDAF12 ag=18*;LXRb DAF12 ctr=1
COc1ccc(-c2cc(=NCCC(=O)O)c3cc(C)ccc3o2)cc1 | 6.5* | -1 | 7.0* | 2 | 23* | 13* | 8.8* | hgDAF12 ag=10*;LXRb DAF12 ctr=0
CCOC(=O)[C@]12Cc3ccccc3[C@H]1N(C(C)C)C(=O)c1cc(OC)ccc12 | 0 | -1 | 7.0* | . | -4 | 6.0* | 16*
C[C@H]1CCC/C=C/[C@@H]2C[C@H](O)C[C@H]2[C@H](O)/C=C/C(=O)O1 | -3 | -2 | 4.4* | -3 | -1 | 10* | 2
N#CC1=C(N)Oc2c(c(=O)oc3ccccc23)C1c1ccncc1 (stereo unspecified) | -2 | -2 | -1 | 0 | 0 | . | .
CN1CCCN(C(=O)COc2ccc(Br)cc2)CC1 | 1 | 0 | 0 | 2 | 2 | . | .
CC(C)[C@H](NC(=O)N1C[C@H]2C[C@@H](C1)c1cccc(=O)n1C2)C(=O)Nc1ccccc1F | -2 | -1 | 0 | 1 | -1 | . | .
CC/C(=N\NC(=O)c1ccccc1Cl)c1c(O)n(C2CCCCC2)c(=O)[nH]c1=O | -1 | -1 | 3 | 0 | 7 | . | .
O=C(NC(Cc1ccccc1)P(=O)(O)Oc1ccccc1)OCc1ccccc1 (stereo unspecified) | -1 | -1 | 0 | . | -3 | . | .
Cc1ccc(OC(=O)N(C)C[C@H]2OCc3cnnn3CCCC(=O)N([C@H](C)CO)C[C@H]2C)cc1 | 1 | 0 | 0 | . | 0 | . | .
Cc1cc(OCC(=O)N2CCCN(C)CC2)ccc1Cl | 0 | 0 | 5.2* | 0 | 2 | 3 | 0
N#CCC[C@H]1CC[C@]2(CCCN(Cc3ccccn3)C2)O1 | 1 | -1 | 0 | . | -3 | . | .
Cc1cc2c(cc1C)NP(=S)(c1ccccc1)N2 | 8.0* | 1.2* | 11* | 0 | 19* | 13* | 8.4* | LXR ag=2;hcDAF12 conf=13*
N/C(=N\N=C\c1ccc(O)cc1O)N[N+](=O)[O-] | 0 | -1 | 0 | -1 | 0 | . | .
CCOC(=O)[C@]12Cc3c(cc(OC)c(OC)c3OC)[C@H]1N(C(C)C)C(=O)c1ccccc12 | 0 | -1 | 5.5* | . | -1 | 4.6* | 6.4*
CCOc1ccc(N2C(=O)NC(=O)/C(=C\c3cc(OC)c(OC)cc3[N+](=O)[O-])C2=O)cc1 | . | . | . | -1 | . | . | .
CCOC(=O)[C@]12Cc3c(cc(OC)c(OC)c3OC)[C@H]1N(C)C(=O)c1cc(OC)ccc12 | 2 | -1 | 4.7* | . | 0 | 9.5* | 14*

Bioassay records from PubChem.
